Here are results for 40 molecules from PubChem BioAssay (NCATS).

Inconclusive results are not listed. Activity calls are given as the source filed them. The call rests on the fitted dose curve; in most records, active means well fitted cell-killing curve with a large enough effect; inconclusive means small, poorly fitted or top-dose-only effect, or effect the other way; inactive means no such curve, though single readings can be large or run the other way.
Potency means the concentration at half of the fitted maximal effect.

This assay can be described thus: Quantitative High-Throughput drug screen in 47 multiple myeloma cell lines against the NCATS MIPE library collection: XG6_PLB cell viability assay (AID 1919865). Further: nearly all actives have a fitted effect of over 40% in size. To be noted: XG6 myeloma viability, CellTiter-Glo ATP luminescence, 48 h; series mostly up to 45.8 µM; viability (% of control): at the top concentration. An excerpt:
PI: Beverly A. Mock Ph.D.
Laboratory of Cancer Biology and Genetics,
Center for Cancer Research, National Cancer Institute,
National Institute of Health, Bethesda, Maryland
Drug resistance and disease progression are common in multiple myeloma (MM) patients, underscoring the need for new therapeutic combinations. […] We hypothesized that effective combinations would reduce MYC expression and enhance p16 activity. […] These preclinical data identify potentially useful drug combinations for evaluation in drug-resistant MM and reveal potential mechanisms of combined drug sensitivity.
Described herein is the primary MIPE qHTS used to cherrypick compounds. Validated compounds were then further tested for potential synergistic activiy.
[1] Peat TJ, Gaikwad SM, Dubois W, Gyabaah-Kessie N, Zhang S, Gorjifard S, Phyo Z, Andres M, Hughitt VK, Simpson RM, Miller MA, Girvin AT, Taylor A, Williams D, D'Antonio N, Zhang Y, Rajagopalan A, Flietner E, Wilson K, Zhang X, Shinn P, Klumpp-Thomas C, McKnight C, Itkin Z, Chen L, Kazandijian D, Zhang J, Michalowski AM, Simmons JK, Keats J, Thomas CJ, Mock BA. Drug combinations identified by high-throughput screening promote cell cycle transition and upregulate Smad pathways in myeloma. Cancer Lett. 2023 Aug 1;568:216284. doi: 10.1016/j.canlet.2023.216284. Epub 2023 Jun 24. PMID: 37356470; PMCID: PMC10408729.
SEQUENCE No. (e.g., 1, 2, 3, etc.); […] (e.g., Cells, Incubation, Reagent, etc.); VALUE and DESCRIPTION.
1; Cells; 5 uL; white, solid bottom 1536-well Greiner assay plate.
2; Compounds; 23 nL; Kalypsis pin tool (Wako USA) equipped with a 1536-well pin head to transfer to the assay plates.
3; Incubation; 48 hours; 37C incubation.
4; Reagent;5uL; CellTiter Glo (Promega).
5; Detector; 425V; Luminescence; Viewlux PerkinElmer.
NOTES (numbers refer to Sequence numbers above)
1. The cell-based screening methods employed in this study were like those previously published. Briefly, the corresponding myeloma cell lines were screened in 1,536-well plates with 500 cells, 5-uL per well for inhibition of cell viability (assessed by measuring ATP levels with CellTiterGlo).
2. NCATS MIPE 4.0 library of approved and investigational drugs were added using the Kalypsis pin tool. Wells treated with DMSO only for 100% viability and media only for 0% viability were used as controls.
3. The assay plates were covered and incubated for 48 hours in a 37C, 5% CO2 incubator with controlled humidity.
4. After 48 hours, CellTilter-GloTM luminescent substrate mix (Promega) reagent was added to the assay plate and plates we incubated for 5 min at room temperature.
5. Signal was measured as median relative luminescence units on a ViewLux (PerkinElmer) multiplate reader.
[1] Heske CM, Davis MI, Baumgart JT, Wilson K, Gormally MV, Chen L, Zhang X, Ceribelli M, Duveau DY, Guha R, Ferrer M, Arnaldez FI, Ji J, Tran HL, Zhang Y, Mendoza A, Helman LJ, Thomas CJ. Matrix Screen Identifies Synergistic Combination of PARP Inhibitors and Nicotinamide Phosphoribosyltransferase (NAMPT) Inhibitors in Ewing Sarcoma. Clin Cancer Res. 2017 Dec 1;23(23):7301-7311. doi: 10.1158/1078-0432.CCR-17-1121. Epub 2017 Sep 12. PMID: 28899971; PMCID: PMC6636827.
A general note: In ATP-based viability assays light output follows the ATP content of the culture.
With `Nc1nc2ccc(OC(F)(F)F)cc2s1`, the “viability (% of control)” value is 102% (inactive).
On to `Nc1nccc(-c2ccc3noc(-c4ccc(Cl)cc4)c3c2)n1`, for which the Potency is 2.64 µM (active).
In the case of `CCC(C)(C)C(=O)O[C@H]1C[C@@H](C)C=C2C=C[C@H](C)[C@H](CC[C@@H]3C[C@@H](O)CC(=O)O3)[C@H]21`, the Potency is 18.7 µM (active).
`COc1cccc2cc(-c3nc(C4CCC(C(=O)O)CC4)n4ncnc(N)c34)[nH]c12` (stereo not given): the Potency was 0.418 µM (active).
Turning to `Cc1n[nH]c(C)c1Cc1sc2c(c1C(=O)N1C[C@H](O)CO1)c(=O)n(C)c(=O)n2CC(C)C`, the “viability (% of control)” value was 103% (inactive).
On to `CC(C)C[C@H](NC(=O)[C@@H](O)[C@H](N)Cc1ccccc1)C(=O)O`, for which the Potency is 20.9 µM (active).
`O=C(O)CCc1ccc(NCc2cccc(Oc3ccccc3)c2)cc1`: the “viability (% of control)” value is 95.7% (inactive).
Regarding `CN[C@@H](C)C(=O)N[C@H]1CCCC[C@H]2CC[C@@H](C(=O)N[C@@H](c3ccccc3)c3cn(CCCCc4ccc(CCCCn5cc([C@@H](NC(=O)[C@@H]6CC[C@@H]7CCCC[C@H](NC(=O)[C@H](C)NC)C(=O)N76)c6ccccc6)nn5)cc4)nn3)N2C1=O`, the Potency was 20.9 µM (active).
As to `O=C(c1cc(Cc2n[nH]c(=O)c3ccccc23)ccc1F)N1CCN(C(=O)C2CC2)CC1`, the Potency was 13.2 µM (active).
As for `Cc1c(CN2CCN(C(=O)C(C)C)CC2)sc2c(N3CCOCC3)nc(-c3cnc(N)nc3)nc12`, the Potency is 0.132 µM (active).
Turning to `c1ccc(-c2nn3c(c2-c2ccnc4cc(OCCN5CCOCC5)ccc24)CCC3)nc1`, the “viability (% of control)” value was 100% (inactive).
Turning to `NC(N)=NC(=O)c1nc(Cl)c(N)nc1N`, the Potency is 7.43 µM (active).
In the case of `O=C(NOC[C@H](O)CO)c1ccc(F)c(F)c1Nc1ccc(I)cc1F`, the Potency is 0.0074 µM (active).
Regarding `C[C@H](NC(=O)Cc1cc(F)cc(F)c1)C(=O)N[C@@H]1C(=O)N(C)c2ccccc2-c2ccccc21`, the Potency is 4.69 µM (active).
On to `Cc1cc(C=c2sc3nc4ccccc4n3c2=O)c(C)n1-c1ccccc1`, for which the “viability (% of control)” value is 76.2% (inactive).
Take `Clc1ccc(Nc2nnc(Cc3ccncc3)c3ccccc23)cc1`: the Potency is 2.09 µM (active).
Same read-out and setting: under `Cc1oncc1C(=O)Nc1ccc(C(F)(F)F)cc1` stands 4.69 µM (active); under `CCCS(=O)(=O)Nc1ccc(F)c(C(=O)c2c[nH]c3ncc(Cl)cc23)c1F`, 10.5 µM (active).
For `CCn1c(-c2nonc2N)nc2cnc(Oc3cccc(NC(=O)c4ccc(OCCN5CCOCC5)cc4)c3)cc21`, the Potency is 20.9 µM (active).
The same measure, in the same setting: under `CCOC(=O)C1=C[C@]2(CC)CCCN3CCc4c(n1c1ccccc41)[C@@H]32` stands 7.43 µM (active).
In the case of `CNC(=O)c1ccc(C)c(-n2c(C)cc(OCc3ccc(F)cc3F)c(Br)c2=O)c1`, the Potency is 16.6 µM (active).
Turning to `CC1(C)Cc2c(-c3ccccc3)c(-c3ccc(Cl)cc3)c(CC(=O)O)n2C1`, the Potency is 18.7 µM (active).
As to `CC(C)OC(=O)C1=CN(C(=O)c2ccc(F)c(F)c2)CC(C)(C)c2c1[nH]c1ccccc21`, the “viability (% of control)” value was 101% (inactive).
As to `Cc1ccc(-n2nc(C(C)(C)C)cc2NC(=O)Nc2ccc(OCCN3CCOCC3)c3ccccc23)cc1`, the Potency is 3.32 µM (active).
The same measure, in the same setting: the result for `COc1cc2nccc(Oc3ccc(NC(=O)NC4CC4)c(Cl)c3)c2cc1C(N)=O` reads 3.32 µM (active); that for `O=C1[C@H](Cc2ccc(O)cc2)N2C(=O)CCN(C(=O)NCc3ccccc3)[C@H]2CN1Cc1cccc2ccccc12`, 4.18 µM (active).
On to `COc1ccc([C@@H]2CC(=O)c3c(O)cc(O[C@@H]4O[C@H](CO[C@@H]5O[C@@H](C)[C@H](O)[C@@H](O)[C@@H]5O)[C@@H](O)[C@H](O)[C@@H]4O)cc3O2)cc1O`, for which the Potency is 5.9 µM (active).
Same read-out and setting: under `CCCc1nc2c(C)cc(-c3nc4ccccc4n3C)cc2n1Cc1ccc(-c2ccccc2C(=O)O)cc1` stands 23.5 µM (active).
For `Cc1cccc(-c2[nH]c(C(C)(C)C)nc2-c2ccc3nccnc3c2)n1`, the Potency is 3.32 µM (active).
As to `COc1ccc(-c2ccc3c(N4CCOCC4)nc(N4C[C@@H](C)O[C@@H](C)C4)nc3n2)cc1CO`, the Potency is 0.59 µM (active).
Consider `COc1ccccc1[C@H](c1cccc2ccccc12)[C@@](C)(C#N)C(=O)N1CCC(c2cccc(C(F)(F)F)c2)CC1`, for which the Potency is 4.69 µM (active).
As for `CCN(c1ccccc1)c1cc(NC)[n+](C)c(C)n1`, the “viability (% of control)” value is 106% (inactive).
For the molecule `CCCC(CCC)C(=O)O`, the Potency was 26.4 µM (active).
For the molecule `COc1ccc(-c2ccc3c(N4CCOC[C@H]4C)nc(N4CCOC[C@H]4C)nc3n2)cc1CO`, the Potency was 0.0148 µM (active).
`O=C(Nc1cccnc1)N1CCC(Cc2cccc(Oc3ccc(C(F)(F)F)cn3)c2)CC1`: the Potency is 14.8 µM (active).
Regarding `Cc1cn[nH]c1`, the Potency is 0.296 µM (active).
On the same count and under the same terms, the result for `COCC(=O)NCC=Cc1ccc2ncnc(Nc3ccc(Oc4ccc(C)nc4)c(C)c3)c2c1` reads 16.6 µM (active); that for `CCN(CC)CCCC(C)Nc1ccnc2cc(Cl)ccc12` (stereo not given), 10.5 µM (active).
As to `Cc1csc(NC(=O)c2sc3nc4c(c(C(F)(F)F)c3c2N)CCC4)n1`, the “viability (% of control)” value was 82.9% (inactive).
Regarding `CC(C)NCC(O)COc1ccc(COCCOC(C)C)cc1` (stereo not given), the “viability (% of control)” value is 107% (inactive).
